According to PubChem BioAssay (NCATS):
Inconclusive results are not listed. Activity calls are given as the source filed them. Unless noted, calls come from the whole dose curve; as a rule, active = well fitted curve in either direction with a large enough effect (not every such curve was filed as active); inconclusive = small, poorly fitted or top-dose-only effect, or another doubt; inactive = flat fitted curve, though single readings scatter.

Experiments:
[1] = target: Lysosomal acid glucosylceramidase (Homo sapiens) (UniProt P04062); assay: Glucocerebrosidase-p2 (AID 348; in the data active = potency below about 10 µM; note: potency is the fitted concentration of half-maximal effect); details: purified GBA, blue fluorogenic substrate, 40 min
Method in brief: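 Normal human glucocerebrosidase (0.2 nM) with blue fluorogenic substrate (80 uM final) in citrate/phosphate pH 5.9 with 10mM sodium taurocholate, 0.01% tween-20; 40 min RT, NaOH/glycine stop; fluorescence Ex 365/Em 440; AC50 from a titration from 0.6 nM upwards.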

[2] = AP1 Signaling Pathway (AID 357); details: ME-180 AP-1-bla reporter, EGF-induced, beta-lactamase ratio, 5 h; at 7.69 µM (top of the series) unless noted;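 note: ME-180 reporter cells stimulated with EGF at its EC50 level; % is set by controls: 0 for no effect and ±100 for the full control effect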
Method in brief: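 AP-1-bla ME-180 cells, Opti-MEM + 0.5% dialyzed FBS, plated overnight 37 °C. Cpd titration + EC50 EGF, 5 h 37 °C. CCF4 2.5 h RT; ex 405, em 460/530 ratio → %activity, AC50.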

[3] = target: Cytochrome P450 1A2 (Homo sapiens) (UniProt P05177); assay: p450-cyp1a2 (AID 410; calls by dose curve; note: potency is the fitted concentration of half-maximal effect); details: recombinant CYP1A2, luciferin-ME demethylation, luminescence; series mostly up to 57 µM
Method in brief: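 Luminescent demethylation readout: Luciferin-ME (100uM, equal to Km) turned over by 20nM CYP1A2 for 60 min at room temperature after NADPH regeneration addition, following 10 min compound preincubation. Normalization used 57 uM furafylline as full inhibition.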

[4] = NFAT Signaling Pathway (AID 444); details: Jurkat NFAT-bla M1, carbachol, beta-lactamase ratio, 5 h; at 7.69 µM (top of the series) unless noted;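 note: carbachol stimulus at about its EC50 of 1 µM final; % is set by controls: 0 for no effect and ±100 for the full control effect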
Method in brief: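 Jurkat cells with NFAT-driven β-lactamase reporter and co-expressed M1 receptor, stimulated with carbachol (final 1 uM, ~EC50), compound titration, 5 h at 37 °C. CCF4 loaded 1 h at RT; 460/530 nm ratio gave %activity and AC50.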

[5] = Stat Signaling Pathway (AID 446); details: ME-180 SIE beta-lactamase reporter, IL-6 stimulated, 5 h; at 7.69 µM (top of the series) unless noted;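 note: ME-180 cervical cancer cells given 40 pM IL-6 alongside compound; SIE-controlled beta-lactamase reporter measured as 460/530 nm FRET emission ratio; % is set by controls: 0 for no effect and ±100 for the full control effect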
Method in brief: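 FRET read-out (405 nm excitation, 460/530 nm emission) of a beta-lactamase reporter under a STAT-inducible element in ME-180 cervical carcinoma cells. Cells with compound receive 40 pM IL-6 for 5 h. Values are normalised to AC90 stimulation and AC90 JAK-inhibitor controls.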

[6] = target: Glucocorticoid receptor (Homo sapiens) (UniProt P04150); assay: GR-GFP Redistribution (AID 450;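 active = compounds whose dose series gives a full or clear partial fitted curve of increased nuclear translocation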; note: potency is the fitted concentration of half-maximal effect); details: U2OS GR-GFP nuclear translocation, laser cytometry, 2 h
[7] = target: Glucocorticoid receptor (Homo sapiens) (UniProt P04150); assay: GR-EFC Redistribution (AID 451; calls by dose curve; note: potency is the fitted concentration of half-maximal effect); details: CHO-K1 GR-EFC translocation, beta-gal luminescence, 2 h
Method in brief: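 CHO-K1 cells expressing nuclear EA and GR-ED fragments of b-gal; compounds titrated up to 46 uM final, 2 h at 37 C. GR nuclear translocation read as complemented b-gal luminescence after 1 h RT detection.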

[8] = target: Mitogen-activated protein kinase 10 (Mus musculus) (UniProt Q61831); assay: JNK3 AlphaScreen Assay (AID 530); details: JNK3 lysate, c-Jun phosphorylation; series mostly up to 57.1 µM;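 note: kinase came from lysate of stimulated human HepG2 cells; signal reports phosphorylation of biotinylated GST-cJun 1-79 at Ser73 with 10 µM ATP; % is set by controls: 0 for no effect and ±100 for the full control effect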
Method in brief: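 Activity was read by AlphaScreen after JNK3-containing HepG2 lysate (cytokine pre-activated) phosphorylated biotinylated GST-cJun with 10 uM ATP at room temperature. Phospho-Ser73 cJun antibody with Protein-A acceptor beads provided detection.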

[9] = qHTS Assay for Lipid Storage Modulators (AID 1519; calls by dose curve); details: Drosophila S3 cells, BODIPY lipid droplet/cell ratio, laser cytometry, cells loaded with oleic acid; for activity change, negative = inhibition: at 57.5 µM (top of the series)
Method in brief: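 Cells seeded at 5,000 per well were treated with compounds over a concentration series and loaded with oleic acid (400 uM, as added). Lipid droplet fluorescence (488 nm excitation, 500-530 nm channel) was read by laser-scanning cytometry and normalized to 20 uM Triacsin C.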

[10] = target: Ubiquitin carboxyl-terminal hydrolase 1 (Homo sapiens) (UniProt O94782); assay: Inhibitors of USP1/UAF1: Pilot qHTS (AID 504865; active = well fitted curve in the direction sought with a large enough effect; an effect the other way counts as inactive or inconclusive;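 note: rhodamine fluorescence freed from ubiquitin-rhodamine substrate followed over time; top concentration of the series differs between compounds; % is set by controls: 0 for no effect and ±100 for the full control effect; nearly all actives have a fitted effect of over 35% in size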); details: purified USP1/UAF1, Ub-rhodamine cleavage fluorescence; series mostly up to 54.9 µM
Method in brief: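 USP1/UAF1 complex at 1 nM preincubated 15 min at room temperature with compound, then Ub-Rho substrate added at 150 nM final. Fluorescence (480/540 nm) read kinetically in 50 mM HEPES pH 7.8, 0.5 mM EDTA, 1 mM TCEP, 0.1 mg/ml BSA, 0.01% Tween-20.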

[11] = Primary qHTS for small molecule stabilizers of the endoplasmic reticulum resident proteome: Secreted ER Calcium Modulated Protein (SERCaMP) assay (AID 1508630; active = well fitted curve in the direction sought with a large enough effect; an effect the other way counts as inactive or inconclusive; note: % is set by controls: 0 for no effect and ±100 for the full control effect); details: SH-SY5Y GLuc-SERCaMP (Gaussia luciferase released on ER calcium loss) secretion, thapsigargin, luminescence; series mostly up to 38.4 µM
Method in brief: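 The SH-SY5Y reporter protocol was run at 3 concentrations up to 38.3 uM (primary) or 11 concentrations (follow-up): 16 h compound, 100 nM thapsigargin for 4 h, then extracellular luciferase luminescence.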

[12] = target: Cytochrome P450 3A4 (Homo sapiens) (UniProt P08684); assay: qHTS Assay for Inhibitors and Substrates of Cytochrome P450 3A4 (AID 884; active = well fitted curve in the direction sought with a large enough effect; an effect the other way counts as inactive or inconclusive; note: potency is the fitted concentration of half-maximal effect; nearly all actives have a fitted effect of over 50% in size); details: recombinant CYP3A4, Luciferin-PPXE luminescence; series mostly up to 57.1 µM
Method in brief: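 Luminescent readout of luciferin produced by CYP3A4 (20 nM) dealkylation of Luciferin-PPXE, 25 uM (its KM). NADPH-driven reaction ran 60 min at RT after 10 min compound preincubation; data scaled to 57 uM ketoconazole as 100% inhibition.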

[13] = target: Cytochrome P450 3A4 (Homo sapiens) (UniProt P08684); assay: qHTS Assay for Activators of Cytochrome P450 3A4 (AID 885; active = well fitted curve in the direction sought with a large enough effect; an effect the other way counts as inactive or inconclusive; note: nearly all actives have a fitted effect of over 65% in size); details: recombinant CYP3A4, Luciferin-PPXE luminescence, 60 min; series mostly up to 57.1 µM
Method in brief: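 Luminescent readout of luciferin formed from 25 uM Luciferin-PPXE (KM level) by 20 nM CYP3A4 in 200 mM KPO4, with 60 min NADPH-driven reaction at room temperature after 10 min compound exposure. Ketoconazole (57 uM) defined 100% inhibition.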

[14] = target: Cytochrome P450 2C19 (Homo sapiens) (UniProt P33261); assay: qHTS Assay for Inhibitors and Substrates of Cytochrome P450 2C19 (AID 899; active = well fitted curve in the direction sought with a large enough effect; an effect the other way counts as inactive or inconclusive; note: potency is the fitted concentration of half-maximal effect; nearly all actives have a fitted effect of over 60% in size); details: recombinant CYP2C19, luciferin-H EGE luminescence; series mostly up to 57.1 µM
Method in brief: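 5 nM human CYP2C19 with 10uM Luciferin-H EGE (at KM) in 50mM KPO4, compound preincubated 10 min at 37C, then NADPH regeneration for 60 min at 37C. Luciferin read by luminescence after detection reagent; normalized to 57uM ketoconazole as full inhibition.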

[15] = target: Dual specificity protein kinase CLK4 (Homo sapiens) (UniProt Q9HAZ1); assay: qHTS Assay for Inhibitors of CDC-like Kinase 4 (ADP-FP Assay) (AID 1795; active = well fitted curve in the direction sought with a large enough effect; an effect the other way counts as inactive or inconclusive;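 note: recombinant human CLK4 phosphorylating RS repeat peptide at 1 µM ATP; % is set by controls: 0 for no effect and ±100 for the full control effect; nearly all actives have a fitted effect of over 60% in size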); details: Transcreener ADP fluorescence polarization; series mostly up to 50 µM
Method in brief: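 Recombinant Clk4 (6.25 nM) phosphorylated 100 uM RS repeat peptide with 1 uM ATP in 25 mM Tris pH 7.5, 10 mM MgCl2, 0.5 mM EGTA, 2.5 mM DTT, 0.01% Triton X-100 for 1 h. ADP was detected by Transcreener ADP2 competitive fluorescence polarization after 30 min at room temperature.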

[16] = target: 3',5'-cyclic-AMP phosphodiesterase 4B (Homo sapiens) (UniProt Q07343); assay: qHTS Assay for Inhibitors of PDE-IV (AID 607; active = well fitted activation curve with a large enough effect in the main read-out, with a control signal flat, not every such curve was filed as active; note: % of control where 0% means no effect); details: HEK293 ACTOne CNG channel cells, membrane potential fluorescence; series mostly up to 22.9 µM
Method in brief: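 Cell-based read-out of cAMP via a modified cyclic nucleotide-gated channel and membrane potential dye (535/590 nm) in HEK293 cells expressing PDE4 endogenously. Compounds tested up to 22.9 uM final; 100 uM RO 20-1724 reference.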

[17] = target: Cytochrome P450 2C9 (Homo sapiens) (UniProt P11712); assay: qHTS Assay for Inhibitors and Substrates of Cytochrome P450 2C9 (AID 883; active = well fitted curve in the direction sought with a large enough effect; an effect the other way counts as inactive or inconclusive; note: % is set by controls: 0 for no effect and ±100 for the full control effect; nearly all actives have a fitted effect of over 60% in size); details: recombinant CYP2C9, luciferin-H luminescence, 60 min; series mostly up to 57.1 µM
Method in brief: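 Human CYP2C9 (10nM) with Luciferin-H at 100uM (its KM) in 25mM KPO4; compound preincubated 10 min at 37C, then NADPH regeneration for 60 min at 37C. Luciferin read by luminescence after detection reagent; normalized to 57uM sulphaphenazole as full inhibition.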

[18] = qHTS Assay for Identification of Small Molecule Agonists for Hypoxia Response Element Signaling Pathway (AID 914; active = well fitted activation curve with a large enough effect in the signal ratio, with a control signal flat, not every such curve was filed as active; the % refers to the signal ratio; note: % of control where 0% means no effect); details: ME-180 (cervical carcinoma) HRE-bla reporter, beta-lactamase ratio, CoCl2, 17 h; activation: stronger effect = higher value
Method in brief: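 qHTS titration; ME-180 HRE-bla cells; EC50 CoCl2 co-treatment, 17 h at 37 degrees Celsius; CCF4 dye, ex 405nm, em 460nm and 530nm; %Activity from ratio; AC50.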

[19] = measured here: cell count channel max response
[20] = measured here: lipid channel max response

Chain of Lysosomal acid glucosylceramidase (Homo sapiens) (P04062 whole entry, looked up): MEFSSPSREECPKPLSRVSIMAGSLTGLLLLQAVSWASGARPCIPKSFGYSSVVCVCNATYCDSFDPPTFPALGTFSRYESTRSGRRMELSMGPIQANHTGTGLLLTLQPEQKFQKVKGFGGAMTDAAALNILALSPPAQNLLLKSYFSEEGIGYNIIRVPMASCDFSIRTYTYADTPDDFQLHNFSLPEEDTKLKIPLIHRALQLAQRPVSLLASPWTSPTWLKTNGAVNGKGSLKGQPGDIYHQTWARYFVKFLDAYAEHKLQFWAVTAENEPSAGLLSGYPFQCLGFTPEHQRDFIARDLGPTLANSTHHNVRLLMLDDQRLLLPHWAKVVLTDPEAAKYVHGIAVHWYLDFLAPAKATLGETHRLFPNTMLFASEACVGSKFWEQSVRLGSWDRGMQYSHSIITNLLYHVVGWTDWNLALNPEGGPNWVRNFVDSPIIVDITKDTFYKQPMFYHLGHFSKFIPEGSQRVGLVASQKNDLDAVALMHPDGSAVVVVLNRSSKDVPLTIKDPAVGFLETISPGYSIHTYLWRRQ
Chain of Glucocorticoid receptor (Homo sapiens) (P04150 whole entry, looked up, the tested form may be a part): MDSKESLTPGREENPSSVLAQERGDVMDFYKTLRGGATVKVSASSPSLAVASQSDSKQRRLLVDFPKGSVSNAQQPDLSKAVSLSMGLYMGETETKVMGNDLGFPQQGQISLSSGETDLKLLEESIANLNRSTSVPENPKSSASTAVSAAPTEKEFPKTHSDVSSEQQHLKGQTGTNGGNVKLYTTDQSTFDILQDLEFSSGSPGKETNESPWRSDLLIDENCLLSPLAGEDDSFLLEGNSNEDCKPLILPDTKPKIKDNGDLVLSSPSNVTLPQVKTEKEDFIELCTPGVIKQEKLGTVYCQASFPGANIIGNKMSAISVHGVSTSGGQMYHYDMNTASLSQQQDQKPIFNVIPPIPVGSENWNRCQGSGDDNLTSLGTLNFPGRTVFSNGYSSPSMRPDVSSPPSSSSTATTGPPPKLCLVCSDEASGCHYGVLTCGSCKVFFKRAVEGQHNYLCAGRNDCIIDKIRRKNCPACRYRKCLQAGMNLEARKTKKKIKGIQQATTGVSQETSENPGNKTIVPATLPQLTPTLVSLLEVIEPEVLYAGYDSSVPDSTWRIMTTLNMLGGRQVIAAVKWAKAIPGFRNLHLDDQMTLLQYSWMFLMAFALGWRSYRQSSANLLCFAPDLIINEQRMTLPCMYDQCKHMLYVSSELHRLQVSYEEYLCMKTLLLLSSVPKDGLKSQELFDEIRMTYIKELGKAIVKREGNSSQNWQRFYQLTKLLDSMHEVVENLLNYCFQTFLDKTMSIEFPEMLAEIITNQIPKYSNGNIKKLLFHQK
Chain of Cytochrome P450 3A4 (Homo sapiens) (P08684 whole entry, looked up): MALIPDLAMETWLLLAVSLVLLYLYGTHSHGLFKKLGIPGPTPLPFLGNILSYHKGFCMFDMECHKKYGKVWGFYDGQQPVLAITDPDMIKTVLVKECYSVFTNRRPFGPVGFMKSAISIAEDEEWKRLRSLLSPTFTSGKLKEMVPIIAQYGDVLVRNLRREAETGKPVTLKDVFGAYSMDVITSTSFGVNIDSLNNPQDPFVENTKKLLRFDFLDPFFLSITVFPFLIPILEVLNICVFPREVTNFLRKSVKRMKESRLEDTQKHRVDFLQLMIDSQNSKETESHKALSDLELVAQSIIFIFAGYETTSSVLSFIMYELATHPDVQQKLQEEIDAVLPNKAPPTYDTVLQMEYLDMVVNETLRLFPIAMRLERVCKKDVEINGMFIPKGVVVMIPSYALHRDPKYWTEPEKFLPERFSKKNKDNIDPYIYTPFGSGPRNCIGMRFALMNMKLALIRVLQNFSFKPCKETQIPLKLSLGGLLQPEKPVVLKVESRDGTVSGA
Chain of Ubiquitin carboxyl-terminal hydrolase 1 (Homo sapiens) (O94782 whole entry, looked up): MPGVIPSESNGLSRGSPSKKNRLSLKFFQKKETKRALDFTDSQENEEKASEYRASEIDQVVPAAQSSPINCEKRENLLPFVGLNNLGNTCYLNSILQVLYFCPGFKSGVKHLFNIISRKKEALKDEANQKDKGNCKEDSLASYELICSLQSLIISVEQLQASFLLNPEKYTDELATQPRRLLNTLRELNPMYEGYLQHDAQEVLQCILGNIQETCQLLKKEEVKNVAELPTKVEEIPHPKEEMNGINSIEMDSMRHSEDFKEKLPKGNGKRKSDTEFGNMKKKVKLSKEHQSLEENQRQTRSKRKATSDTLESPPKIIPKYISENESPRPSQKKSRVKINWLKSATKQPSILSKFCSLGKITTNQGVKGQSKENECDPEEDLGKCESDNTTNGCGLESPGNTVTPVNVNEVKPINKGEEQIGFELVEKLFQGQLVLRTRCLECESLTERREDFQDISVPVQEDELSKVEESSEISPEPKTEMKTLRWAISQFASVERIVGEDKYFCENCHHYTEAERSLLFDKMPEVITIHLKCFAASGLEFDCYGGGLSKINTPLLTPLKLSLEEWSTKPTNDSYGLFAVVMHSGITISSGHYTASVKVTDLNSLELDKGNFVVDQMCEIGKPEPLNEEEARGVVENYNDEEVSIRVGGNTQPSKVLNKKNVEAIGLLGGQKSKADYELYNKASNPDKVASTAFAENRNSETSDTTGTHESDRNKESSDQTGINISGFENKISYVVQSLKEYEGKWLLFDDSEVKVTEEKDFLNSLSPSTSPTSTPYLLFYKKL
Chain of Dual specificity protein kinase CLK4 (Homo sapiens) (Q9HAZ1 whole entry, looked up): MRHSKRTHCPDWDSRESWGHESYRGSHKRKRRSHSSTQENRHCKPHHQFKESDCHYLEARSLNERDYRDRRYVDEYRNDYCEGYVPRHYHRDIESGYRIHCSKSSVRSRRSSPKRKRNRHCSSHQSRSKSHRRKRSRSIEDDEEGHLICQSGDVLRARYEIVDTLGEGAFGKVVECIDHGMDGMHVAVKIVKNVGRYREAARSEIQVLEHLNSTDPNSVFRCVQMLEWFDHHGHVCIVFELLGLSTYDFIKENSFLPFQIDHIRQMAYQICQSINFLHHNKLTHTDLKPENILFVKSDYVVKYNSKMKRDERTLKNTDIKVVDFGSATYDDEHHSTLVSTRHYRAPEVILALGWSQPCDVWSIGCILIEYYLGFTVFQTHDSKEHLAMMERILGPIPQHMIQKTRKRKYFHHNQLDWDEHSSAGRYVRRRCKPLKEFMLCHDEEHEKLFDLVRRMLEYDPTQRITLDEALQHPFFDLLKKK
Chain of Cytochrome P450 2C9 (Homo sapiens) (P11712 whole entry, looked up): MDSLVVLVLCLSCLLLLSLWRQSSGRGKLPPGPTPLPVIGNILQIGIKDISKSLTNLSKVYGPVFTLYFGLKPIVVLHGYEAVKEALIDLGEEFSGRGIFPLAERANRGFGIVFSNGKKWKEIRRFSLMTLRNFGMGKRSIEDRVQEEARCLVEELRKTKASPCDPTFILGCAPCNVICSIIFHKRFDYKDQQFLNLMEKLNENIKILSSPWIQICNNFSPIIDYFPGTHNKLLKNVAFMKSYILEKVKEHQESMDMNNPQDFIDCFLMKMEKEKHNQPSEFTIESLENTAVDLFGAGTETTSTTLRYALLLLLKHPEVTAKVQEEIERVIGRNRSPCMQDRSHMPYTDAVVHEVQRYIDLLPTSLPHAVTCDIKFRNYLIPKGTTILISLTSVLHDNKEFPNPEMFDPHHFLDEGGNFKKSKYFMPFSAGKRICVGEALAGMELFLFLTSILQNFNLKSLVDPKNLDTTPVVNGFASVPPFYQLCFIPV
Chain of Cytochrome P450 1A2 (Homo sapiens) (P05177 whole entry, looked up): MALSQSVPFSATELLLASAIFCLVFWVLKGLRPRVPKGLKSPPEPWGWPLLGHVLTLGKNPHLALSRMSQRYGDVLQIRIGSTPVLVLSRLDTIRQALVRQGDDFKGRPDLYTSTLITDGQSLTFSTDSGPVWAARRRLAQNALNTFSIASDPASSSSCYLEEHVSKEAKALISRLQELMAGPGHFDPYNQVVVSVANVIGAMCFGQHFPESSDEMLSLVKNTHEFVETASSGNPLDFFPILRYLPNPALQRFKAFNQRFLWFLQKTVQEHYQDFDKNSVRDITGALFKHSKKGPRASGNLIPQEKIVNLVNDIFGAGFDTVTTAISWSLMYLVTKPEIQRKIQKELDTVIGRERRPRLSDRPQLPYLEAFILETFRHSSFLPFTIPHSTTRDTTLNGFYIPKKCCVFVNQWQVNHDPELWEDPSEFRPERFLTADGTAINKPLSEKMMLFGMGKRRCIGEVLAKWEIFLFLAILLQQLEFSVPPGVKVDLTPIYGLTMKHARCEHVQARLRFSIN
Chain of 3',5'-cyclic-AMP phosphodiesterase 4B (Homo sapiens) (Q07343 whole entry, looked up): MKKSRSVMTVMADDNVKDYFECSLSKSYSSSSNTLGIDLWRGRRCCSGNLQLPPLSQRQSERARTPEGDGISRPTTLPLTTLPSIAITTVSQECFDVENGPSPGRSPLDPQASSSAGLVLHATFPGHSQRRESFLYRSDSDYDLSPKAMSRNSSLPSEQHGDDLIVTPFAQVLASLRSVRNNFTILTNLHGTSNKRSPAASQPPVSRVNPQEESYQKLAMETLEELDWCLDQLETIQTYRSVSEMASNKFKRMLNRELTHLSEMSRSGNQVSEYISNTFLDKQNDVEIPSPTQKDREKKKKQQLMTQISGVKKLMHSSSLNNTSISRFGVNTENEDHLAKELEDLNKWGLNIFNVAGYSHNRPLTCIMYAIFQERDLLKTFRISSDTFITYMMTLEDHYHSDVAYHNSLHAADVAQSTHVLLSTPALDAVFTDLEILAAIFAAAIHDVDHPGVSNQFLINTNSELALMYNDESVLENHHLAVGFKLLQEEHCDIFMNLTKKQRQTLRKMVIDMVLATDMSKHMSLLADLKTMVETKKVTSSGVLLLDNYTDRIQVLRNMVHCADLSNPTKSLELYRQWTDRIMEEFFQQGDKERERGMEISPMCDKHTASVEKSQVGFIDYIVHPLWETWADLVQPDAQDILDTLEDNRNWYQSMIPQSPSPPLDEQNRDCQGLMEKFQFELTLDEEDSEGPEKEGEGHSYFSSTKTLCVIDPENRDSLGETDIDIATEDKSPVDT

**Q.** Which Potency [1] does the source give for `N#Cc1cccc(-c2cc(NCc3ccccc3)ncn2)c1` here?
**A.** > 11.4 µM (inactive)

**Q.** And the activity change, negative = inhibition [2]?
**A.** -7.27% (inactive)

**Q.** What about the Potency [3] of the same compound?
**A.** 1 µM (active)

**Q.** What about the activity change, negative = inhibition [4] of the same compound?
**A.** 17.5% (inactive)

**Q.** What about the activity, negative = inhibition [5] of the same compound?
**A.** 4.28% (inactive)

**Q.** And the Potency [6]?
**A.** > 46 µM (inactive)

**Q.** What about the Potency [7] of the same compound?
**A.** > 46 µM (inactive)

**Q.** What about the outcome [8] of the same compound?
**A.** inactive

**Q.** And the activity change, negative = inhibition [9]?
**A.** 6.18% (inactive)

**Q.** And the max response [9, 19]?
**A.** 26.4%

**Q.** And the max response [9, 20]?
**A.** 32.1%

**Q.** And the Potency [10]?
**A.** inactive

**Q.** And the Potency [11]?
**A.** inactive

**Q.** With `COc1cccc(-c2cncnc2Nc2ccc(F)cc2)c1` as the compound, how does the Potency [1] read?
**A.** > 11.4 µM (inactive)

**Q.** And the activity change, negative = inhibition [2]?
**A.** -13.2% (inactive)

**Q.** And the activity change, negative = inhibition [4]?
**A.** 13.9% (inactive)

**Q.** And the activity, negative = inhibition [5]?
**A.** -10.1% (inactive)

**Q.** And the Potency [6]?
**A.** > 46 µM (inactive)

**Q.** What about the Potency [7] of the same compound?
**A.** > 46 µM (inactive)

**Q.** And the outcome [8]?
**A.** inactive

**Q.** What about the Potency [12] of the same compound?
**A.** 0.794 µM (active)

**Q.** What about the Potency [13] of the same compound?
**A.** inactive

**Q.** What about the Potency [14] of the same compound?
**A.** 0.398 µM (active)

**Q.** What about the activity change, negative = inhibition [9] of the same compound?
**A.** 9.47% (inactive)

**Q.** What about the max response [9, 19] of the same compound?
**A.** 6.55%

**Q.** And the max response [9, 20]?
**A.** 18.7%

**Q.** And the Potency [15]?
**A.** inactive

**Q.** What about the Potency [11] of the same compound?
**A.** inactive

**Q.** Which Potency [1] does the source give for `CN(C)C(=O)c1ccc(-c2ccc3ncnc(N4CCC(C(=O)O)CC4)c3c2)cc1` here?
**A.** > 11.4 µM (inactive)

**Q.** What about the activity change, negative = inhibition [2] of the same compound?
**A.** 0.539% (inactive)

**Q.** What about the activity change, negative = inhibition [4] of the same compound?
**A.** 7.54% (inactive)

**Q.** And the activity, negative = inhibition [5]?
**A.** -4.54% (inactive)

**Q.** And the Potency [7]?
**A.** > 46 µM (inactive)

**Q.** And the outcome [8]?
**A.** inactive

**Q.** And the Potency [16]?
**A.** inactive

**Q.** And the activity change, negative = inhibition [17]?
**A.** 37.2% [at 2.29 µM] (inactive)

**Q.** And the activation [18]?
**A.** -0.026% (inactive)

**Q.** And the activity change, negative = inhibition [9]?
**A.** 3.56% (inactive)

**Q.** What about the max response [9, 19] of the same compound?
**A.** 20.3%

**Q.** What about the max response [9, 20] of the same compound?
**A.** 23.2%

**Q.** What about the Potency [15] of the same compound?
**A.** inactive

**Q.** And the Potency [10]?
**A.** inactive

**Q.** What about the Potency [11] of the same compound?
**A.** inactive
